In all, about 2,100 compounds went through this assay and about 480 (23%) were called active. Roughly 5% stayed inconclusive and do not appear here.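 How the source made its calls: active means fitted curve reaches 40% activation at or below the top valid concentration, in every replicate test; inconclusive means replicate tests disagree on the call; inactive means the rest, including activity in the opposite direction.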 The list is a sample of the results. Measured potencies and affinities stand elsewhere.
Assay: PGC1a acetylation increase, cellular AlphaLISA – cell-based, cherry-picked samples, set 6, dose response (AID 720513);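 further: cells made to overexpress flag tagged PGC1a plus GCN5 acetyltransferase by viral infection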
Conditions: U2OS PGC1a acetylation AlphaLISA, overnight, 0 = neutral, -100 = inhibitor control; series mostly up to 19.5 µM; activation (acetylation increase): at the top concentration

Activation (acetylation increase), inactive:
O=C(Cc1cccnc1)N1CC(=O)N2[C@H](CO)[C@@H](c3ccc(C#CC4CCCCC4)cc3)[C@H]2C1 -1.38%
CCN(CC)C1CC(=O)N(c2ccc(Br)cc2)C1=O (stereo not drawn) 21%
COc1cccc(NC(=O)N2CCN(c3cccc(C)c3)C(C)C2)c1 (stereo not drawn) 32.5%
O=C(c1cc([N+](=O)[O-])ccc1N1CCCC1)N1CCCC1 22.3%
COC(=O)c1cc(C(=O)N2CCN(c3cccc(Cl)c3)CC2)cc([N+](=O)[O-])c1 -24.1%
COC(=O)[C@]1(Cc2ccccc2)N=C(c2ccc(OCCCO)cc2)O[C@@H]1c1ccccc1 24.2%
O=C(c1cccc(Cl)c1)N1CCN(c2ccc(N3CCOCC3)nn2)CC1 -16.9%
CCN1C(C#N)=C(C#N)N=C(C)CC1(C)C -8.91%
CC1(C(=O)Nc2cccc(C#N)c2)CCN1C(=O)CCc1ccccc1 (stereo not drawn) 27.8%
COc1cc(CN2C[C@@H]3N[C@H](C2)C3c2ccc(/C=C/c3ccccc3)cc2)cc(OC)c1 (stereo partly drawn) -94.1% [at 21 µM]
O=C1C=CCCN1S(=O)(=O)/C=C/c1ccccc1 -81.8%
CO[C@H]1CN(C)C(=O)c2ccc(NC(=O)Nc3ccccc3F)cc2OC[C@@H](C)NC[C@@H]1C -2.58%
CC(=O)N(C1=C(N2CCOCC2)C(=O)c2ccccc2C1=O)c1ccc(C(=O)O)cc1 -16%
N#Cc1ccsc1NC(=O)CSc1nnc(NC2CC2)s1 1.26%
Cc1cc(C)c(C#N)c(SCC(=O)Nc2nnc(-c3ccccc3)s2)n1 12.3%
Cc1ccc2nc(C)cc(OCC(=O)O)c2c1 -0.665%
C[C@@H]1CN([C@H](C)CO)C(=O)c2cc(C#CC3CC3)cnc2O[C@H]1CN(C)C(=O)Nc1ccc(F)cc1 3.17%
Cc1[nH]c2ccc(C(C)C)cc2c1CC(=O)O 15.9%
CC(C)(C)c1ccc(C(=O)NCCN2CCOCC2)cc1 12.6%
CC(C)(C)c1ccc(OCCSc2nc3ccccc3n2CC(=O)O)cc1 6.13%
O=C(Nc1ccc(CN2CCOCC2)cc1)c1ccc(F)cc1 8.79%
COc1ccc2c(c1)c1nc3ccccc3nc1n2CC(=O)OC(C)C 9.95%
N=c1n(Cc2ccccc2)c2ccccc2n1CC(O)COc1ccc(Cl)cc1Cl (stereo not drawn) -106%
Cc1nnc(SCC(=O)N2CCC(c3noc4ccc(F)cc34)CC2)s1 -9.01%
CS(=O)c1nc(-c2ccc(Br)cc2)cc(-c2ccccc2)c1C#N (stereo not drawn) -102%
CN(C)CCCNc1cc(-c2ccccc2)nc2cc(-c3cccc(F)c3)nn12 9.3% [at 10 µM]
C=CCn1c(C)cc(C(=O)Cn2ncc(Cl)c(Cl)c2=O)c1C -99%
Cc1cc(C)c(S(=O)(=O)NCC2CCC(C(=O)NCc3ccc4c(c3)OCO4)CC2)c(C)c1 (stereo not drawn) 35.8%

From PubChem BioAssay AID720513 (Broad Institute, 2013)
